Experimental data: PubChem BioAssay AID784 (The Scripps Research Institute Molecular Screening Center, 2007)
Hit rate of the full screen: of about 30,000 compounds, about 130 (0.43%) were called active. No stated cut-off is given here; in the data, active means activation above about 65%; inactive means the rest. The full list was thinned out, with actives kept by preference.

The compounds below were run against Lysosomal acid glucosylceramidase (Homo sapiens) (UniProt P04062) (assay: GBA activity enhancers in patient fibroblasts, primary screen, cell-based (AID 784;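 further: 0% = vehicle wells and 100% = positive control wells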)). Settings: L444P Gaucher fibroblasts, 4-MU-glucoside fluorescence, 3 days; at 10 µM; hits give high values.
Chain of Lysosomal acid glucosylceramidase (Homo sapiens) (P04062 whole entry L483P): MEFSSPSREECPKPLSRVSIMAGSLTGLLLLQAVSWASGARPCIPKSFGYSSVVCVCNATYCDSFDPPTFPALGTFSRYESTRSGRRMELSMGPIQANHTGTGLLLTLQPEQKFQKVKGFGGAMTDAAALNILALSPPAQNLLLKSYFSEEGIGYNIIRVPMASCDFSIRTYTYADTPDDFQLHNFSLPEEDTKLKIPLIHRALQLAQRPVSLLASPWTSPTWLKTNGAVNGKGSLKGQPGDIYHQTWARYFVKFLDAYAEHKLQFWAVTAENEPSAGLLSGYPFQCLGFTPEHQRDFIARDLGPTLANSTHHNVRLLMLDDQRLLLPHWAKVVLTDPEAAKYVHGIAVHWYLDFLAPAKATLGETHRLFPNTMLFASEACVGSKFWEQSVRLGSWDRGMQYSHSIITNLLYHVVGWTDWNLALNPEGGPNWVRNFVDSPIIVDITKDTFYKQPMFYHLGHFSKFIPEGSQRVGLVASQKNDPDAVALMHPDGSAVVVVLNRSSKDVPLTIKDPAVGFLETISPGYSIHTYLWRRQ

| Structure (SMILES) | activation |
| --- | --- |
| CC(=NC1CCN(Cc2ccccc2)CC1)c1c(O)[nH]c(=O)[nH]c1=O | -6.5% (inactive) |
| COc1ccccc1Nc1ncnc2c1oc1ccccc12 | -53.1% (inactive) |
| COCCCNC(=O)Cn1cc(C(=O)C2CC2)c2ccccc21 | 72.8% (active) |
| O=C(Nc1ccc2c(c1)OCCO2)C1CCCN(c2ncccn2)C1 (stereo unspecified) | -35.2% (inactive) |
| COc1cc(NS(=O)(=O)c2ccccc2)ccc1-n1nc(C)cc1C | 4.78% (inactive) |
| O=C(CSc1nnc(-c2cccs2)n1-c1ccccc1)N1CCN(C(=O)c2ccco2)CC1 | -13.7% (inactive) |
| CCn1c(COc2cccc(OC)c2)nnc1SCC(=O)N1CCOCC1 | 2.04% (inactive) |
| COC(=O)c1sccc1NC(=O)c1csc2c1CCCC2 | -10.4% (inactive) |
| COc1cc2c(cc1OC)C(c1ccncc1)CC(=O)N2 (stereo unspecified) | -30.8% (inactive) |
| O=c1nc(N2CCOCC2)nc2n1CCO2 | 0.48% (inactive) |
| COc1ccccc1CNCc1cccs1 | -7.11% (inactive) |
| COc1ccc(NC(=O)c2c(C)oc3c2CCCC3)cc1 | 9.49% (inactive) |
| COc1ccc(CCNC(=O)c2ccco2)cc1 | -11.6% (inactive) |
| CCc1c(C)nc2ncnn2c1N1CCC(C(=O)NCc2ccc3c(c2)OCO3)CC1 | 9.86% (inactive) |
| COc1ccc(S(=O)(=O)N(CCCN2CCCC2=O)Cc2cc3c(C)ccc(C)c3[nH]c2=O)cc1 | -24.5% (inactive) |
| COc1c(C)cccc1C(=O)Nc1cc(Cl)ccc1N1CCOCC1 | -42.8% (inactive) |
| O=C(Cn1cc(C(=O)c2cccs2)c2ccccc21)NCc1cccs1 | 5.52% (inactive) |
| Cn1cccc1C(=O)NC(=O)COC(=O)Cc1coc2ccc3ccccc3c12 | -54.5% (inactive) |
| CC(C)C(C(=O)NC1CCCCC1)N(CC1CCCO1)C(=O)CNS(=O)(=O)c1ccc(F)cc1 (stereo unspecified) | -1.42% (inactive) |
| Cc1c(C(=O)OCc2cc(=O)n3cc(Br)ccc3n2)oc2ccccc12 | 23% (inactive) |
| O=C(CN1CCN(c2nc(-c3ccccc3)cs2)CC1)NCc1ccc2c(c1)OCO2 | -22.9% (inactive) |
| CCOC(=O)C1(Cc2ccc(O)cc2)NC(c2ccccc2F)C2C(=O)N(C)C(=O)C21 (stereo unspecified) | 102% (active) |
| C=CCn1c(SCc2cc(C(=O)OC)c(C)o2)nnc1-c1ccncc1 | 31.7% (inactive) |
| CCOC(=O)C1=C(C)NC(C)=C(C(=O)OCC)C1C1=COCCO1 | -5.96% (inactive) |
| CCCCNC(=O)CSc1nnc(-c2ccco2)n1C | -32.4% (inactive) |
| CCCCc1nc2ccccc2c(=O)n1NC(=O)c1c(O)c2cccc3c2n(c1=O)CC3 | 3.98% (inactive) |

| Structure (SMILES) | activation |
| --- | --- |
| CCn1cc(C(=O)NCc2ccc(OC)cc2OC)c(=O)c2ccc(C)nc21 | -10.1% (inactive) |
| CC(=O)c1ccc(-n2nnnc2SCC(=O)N2CCN(C(=O)c3ccco3)CC2)cc1 | -18.5% (inactive) |
| CC(=O)N1CCN(C(=O)c2cccc(S(=O)(=O)Nc3ccc(C)cc3)c2)CC1 | 5.73% (inactive) |
| CCCc1nnc(NC(=O)c2cc(OC)cc(OC)c2)s1 | -49.8% (inactive) |
| CCC1SC2=NCCN2C1(O)c1ccc(Cl)cc1 (stereo unspecified) | -18.2% (inactive) |
| COC(=O)c1cn(CC(=O)NCc2cccs2)c2ccccc12 | -8.81% (inactive) |
| COc1ccc(CCn2nnnc2C(c2ccccc2)N2CCN(C)CC2)cc1OC (stereo unspecified) | -1.68% (inactive) |
| CC(=O)OCc1cc2cc(C)ccc2[nH]c1=O | -12% (inactive) |
| CC(Cc1cccs1)NC(=O)NC1CCCCC1 (stereo unspecified) | -0.56% (inactive) |
| c1ccc(-c2oc3ncnc(N4CCOCC4)c3c2-c2ccccc2)cc1 | -12.4% (inactive) |
| Clc1cccc(Cl)c1Cn1nnc(-c2cccs2)n1 | 10.2% (inactive) |
| Cc1cc(C)c(S(=O)(=O)NCCCN2CCOCC2)cc1Br | 17.8% (inactive) |
| Cc1cc(OCCN2CCCC2)ccc1C(C)C | -12.4% (inactive) |
| Cc1ccc(S(=O)(=O)NCC(=O)OCC(=O)N2CCc3ccccc32)cc1 | -6.72% (inactive) |
| O=C(CNCCO)NC12CC3CC(CC(C3)C1)C2 | 10% (inactive) |
| CC(C)N(C(=O)Cn1c(SCC(=O)N2CCN(c3ccccc3)CC2)nc2ccccc21)C(C)C | -5.29% (inactive) |
| COc1ccc2nc(N3CCCC(O)C3)c(C#N)cc2c1 (stereo unspecified) | -3.51% (inactive) |
| Cc1ccc(-c2noc(CCC(N)=O)n2)cc1 | 1.93% (inactive) |
| CCOC(=O)c1c(NC(=O)CCC(=O)NCc2ccco2)sc2c1CCCC2 | -3.62% (inactive) |
| CC(=O)Cc1nsc(NC(=O)c2csc3c2CCCC3)n1 | -9.06% (inactive) |
| Cn1c(SCC(=O)c2cccs2)nnc1-c1ccco1 | -23% (inactive) |
| CCCCSc1nnc(-c2ccc(C)cc2)o1 | 65.5% (active) |
| COC(C)(C)[C@]12CC(O)(C(C)C)ON1[C@H]1CCCCC1N2O (stereo partly specified) | -2.77% (inactive) |
| NC(=NC(=O)c1ccccc1)C1=C(O)CCC1=O | 0% (inactive) |
| Cc1ccc(NC(=O)CS(=O)CC(=O)N(c2ccccc2)C(C)C(=O)NC2CCCC2)cc1 (stereo unspecified) | 0.43% (inactive) |
| O=C(NC1CCN(Cc2ccccc2)CC1)c1ccccc1F | -0.98% (inactive) |

| Structure (SMILES) | activation |
| --- | --- |
| Cc1ccsc1C(=O)OCC(=O)c1cc2ccccc2o1 | 6.97% (inactive) |
| COc1ccc(Cn2c(=O)sc3ccccc32)cc1OC | -6.04% (inactive) |
| CCC(=O)Nc1nc(OC)cc(OC)n1 | -18.3% (inactive) |
| COc1ccccc1N1CCN(C(=O)Cn2nnc(-c3cccs3)n2)CC1 | -45% (inactive) |
| COc1ccccc1N1CC(O)=C(c2nc3ccccc3s2)C1=N | 8.76% (inactive) |
| CCOC(=O)C(CCOc1cccc(CC)c1)C(=O)OCC | -0.5% (inactive) |
| CCCc1nc(SCC(=O)Nc2ccccc2OC)c2c(=O)n(C)c(=O)n(C)c2n1 | -10.4% (inactive) |
| CCC(C)n1[nH]c(=O)cc1N (stereo unspecified) | 4.55% (inactive) |
| COC(=O)N1CN(C(=O)OC)CN(C(=O)OC)C1 | -8.85% (inactive) |
| Cc1ccc(C(=O)NC2CC(C)(C)NC(C)(C)C2)c(C)c1 | -52.5% (inactive) |
| Cc1ccc(S(=O)(=O)N(C)CC(=O)N2CCc3ccccc32)cc1 | 0.44% (inactive) |
| CC1(C)CC(=O)C=C(NCCCN2CCCC2=O)C1 | 48.7% (inactive) |
| CC(C)(C)c1nc(NCC2CCCO2)c2nnn(Cc3ccccc3)c2n1 (stereo unspecified) | -23.9% (inactive) |
| CCCCn1c(SCC(=O)N2CCC(C(=O)OCC)CC2)nc2cc(S(N)(=O)=O)ccc21 | -6.49% (inactive) |
| CC(=NCc1ccco1)C1=C(O)c2ccccc2C1=O | -41.5% (inactive) |
| CC1=CC(C)(C)N(C(=O)CSc2nccn2C)c2cc(C)ccc21 | -9.35% (inactive) |
| Cn1c(=O)[nH]c(=O)c2c1nc(N1CCCCCC1)n2CC(=O)c1ccccc1 | -1.4% (inactive) |
| CCOC(=O)c1cc(-c2nnc(-c3cc(OC)c(OC)c(OC)c3)o2)c(C)nc1C | -21.7% (inactive) |
| CC(C)C[C@H](NC(=O)NCCc1ccc(Cl)cc1)C(=O)O | -14.7% (inactive) |
| COc1ccc(CCN=C2SCC(=O)N2C)cc1OC | -11.5% (inactive) |
| CN1CCC2(CC1)NC(=O)NC2=O | -11.5% (inactive) |
| CCc1c(C)nc(N)n2c(SCC(=O)N3CCN(c4ccccc4)CC3)nnc12 | -9.46% (inactive) |
| CCc1nc(N2CCN(c3nc(C)cc(C)n3)CC2)c2oc3ccccc3c2n1 | -1.58% (inactive) |
| Cc1cc(C)cc(OCc2nnc(SCC(=O)Nc3ccccc3)o2)c1 | -21.4% (inactive) |
| c1ccc(-c2nnc(SCc3nc4ccccc4[nH]3)o2)cc1 | -6.36% (inactive) |
| Cc1ccccc1NC(=O)c1cc(S(=O)(=O)N2CCOCC2)cs1 | -11.8% (inactive) |

| Structure (SMILES) | activation |
| --- | --- |
| CCCn1c(SCC(=O)Nc2cccc(C(=O)OCC)c2)nnc1-c1ccoc1C | -19.7% (inactive) |
| Cc1nc(SC(C)C)[nH]c(=O)c1Cc1ccccc1 | 1.07% (inactive) |
| COc1ccccc1C(=O)Oc1ccc(N2C(=O)CCC2=O)cc1 | 4.62% (inactive) |
| Cc1nc2cc(-c3ccc(F)cc3)nn2c(N2CCOCC2)c1C | 4.6% (inactive) |
| CC1CCCC(NC(=O)CSc2nccn2C)C1C (stereo unspecified) | -8.08% (inactive) |
| CCN1C(=O)CS/C1=N\c1nccs1 | -12.6% (inactive) |
| CCCOc1cccc(C(=O)Nc2nnn(CCC)n2)c1 | -14.1% (inactive) |
| CCOC(=O)c1c(C)[nH]c(C(=O)COc2ccc3c(c2)OCO3)c1C | 6.28% (inactive) |
| COc1ccc(CC(=O)Nc2ccc3c(c2)CCC3)cc1S(=O)(=O)N1CCOCC1 | 32.8% (inactive) |
| O=C(COC(=O)c1ccc2c(c1)OCCO2)NCc1ccccc1 | 1.84% (inactive) |
| O=C(Nc1ccc2c(c1)nc1n2CCCCC1)c1cc(S(=O)(=O)N2CCOCC2)ccc1Cl | -3.59% (inactive) |
| CCOC(=O)C(C)Oc1cccc2c(=O)n(CC(=O)N3CCc4ccccc43)ccc12 (stereo unspecified) | 3.53% (inactive) |
| COC(=O)C(CC(=O)Nc1cc(C)ccc1C)Nc1ccccc1OC (stereo unspecified) | 3.63% (inactive) |
| O=CN1CCN(C2CC(=O)N(c3ccc4c(c3)OCO4)C2=O)CC1 (stereo unspecified) | -20.8% (inactive) |
| CCCn1c(SCC(=O)N2CCc3ccccc32)nnc1-c1ccncc1 | -11% (inactive) |
| CCN(CC)S(=O)(=O)c1ccc(NC(=O)CN(c2cccc(F)c2)S(C)(=O)=O)cc1 | 83.1% (active) |
| O=P(O)(CP(=O)(c1ccccc1)c1ccccc1)c1ccccc1 | -3.68% (inactive) |
| CCN1C(=O)C(C(=O)NC(C)c2ccccc2)C2CC1(C)Oc1ccccc12 (stereo unspecified) | -6.62% (inactive) |
| Cc1cc(N2CCN(Cc3ccc4c(c3)OCO4)CC2)n2ncnc2n1 | 4.34% (inactive) |
| COc1ccc(CNC2CCCCC2)cc1 | -12% (inactive) |
| CCn1nnc(NC(=O)c2c(OC)cccc2OC)n1 | 4.73% (inactive) |
| Cc1nc2c(c(=O)n1Cc1ccco1)c1nc3ccccc3nc1n2Cc1ccccc1 | -11.7% (inactive) |
| NC(CSC12CC3CC(CC(C3)C1)C2)C(=O)O (stereo unspecified) | -2.09% (inactive) |
